KCNQ2 block = rat KCNQ2 potassium channel inhibitors, primary screen, cell-based, CHO-K1, FluxOR thallium flux, B-score; Potassium voltage-gated channel subfamily KQT member 2 (Rattus norvegicus), O88943; 20 min; stronger effect = lower value; B-score at 10 µM; 310,000 tested, 1.1% active; AID 2156, 2009;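 active means fluorescence ratio B-score at most minus 3 library SDs, with starting brightness B-score within 2 library SDs, cut at about -5.5 in these data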
Target sequence (O88943 whole entry, looked up): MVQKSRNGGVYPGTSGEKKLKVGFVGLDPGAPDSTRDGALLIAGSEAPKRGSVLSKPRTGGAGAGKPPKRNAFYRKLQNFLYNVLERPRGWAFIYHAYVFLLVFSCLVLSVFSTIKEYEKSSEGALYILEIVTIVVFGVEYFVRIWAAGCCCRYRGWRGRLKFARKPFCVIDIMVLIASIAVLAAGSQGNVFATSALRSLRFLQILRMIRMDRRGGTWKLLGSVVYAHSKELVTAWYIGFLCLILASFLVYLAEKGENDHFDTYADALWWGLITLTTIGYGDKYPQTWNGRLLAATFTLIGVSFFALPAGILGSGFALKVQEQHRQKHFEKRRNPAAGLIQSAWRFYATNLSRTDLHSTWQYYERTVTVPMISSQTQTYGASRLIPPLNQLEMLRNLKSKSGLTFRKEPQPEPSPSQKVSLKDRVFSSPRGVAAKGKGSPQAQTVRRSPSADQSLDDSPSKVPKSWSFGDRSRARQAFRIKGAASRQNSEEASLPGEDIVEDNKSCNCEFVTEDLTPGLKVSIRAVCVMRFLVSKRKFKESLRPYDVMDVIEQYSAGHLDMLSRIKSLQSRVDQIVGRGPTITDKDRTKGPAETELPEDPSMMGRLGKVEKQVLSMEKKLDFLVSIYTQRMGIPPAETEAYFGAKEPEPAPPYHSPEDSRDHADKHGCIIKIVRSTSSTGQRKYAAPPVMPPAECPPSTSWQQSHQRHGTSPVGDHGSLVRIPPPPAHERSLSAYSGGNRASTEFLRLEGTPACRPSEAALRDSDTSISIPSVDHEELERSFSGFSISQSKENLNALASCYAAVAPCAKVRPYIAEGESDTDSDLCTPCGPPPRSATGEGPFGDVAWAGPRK
KCNQ2 pot = potentiators of rat KCNQ2 potassium channel; CHO-K1 KCNQ2, FluxOR thallium flux fluorescence; stronger effect = higher value; Potassium voltage-gated channel subfamily KQT member 2 (Rattus norvegicus), O88943; B-score at 10 µM; 310,000 tested, 0.54% active; AID 2239, 2010;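 active means fluorescence ratio B-score at least 3 SD of library B-scores, with initial fluorescence B-score within 3 of them, cut at about 5.3 in these data; same plate scores as AID 2156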;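 further: B-score of peak minus minimum over baseline fluorescence ratio after K+ and Tl+ stimulus; positive B-score means potentiation of KCNQ2 with more thallium influx and brighter signal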
An asterisk follows results filed as active. Sampled rows, rich in hits. Any-hit rate of the full collection: about 1.6%.

For C=CCNc1nc(N2CCCCC2)c(C#N)c2c1CN(Cc1ccccc1)CC2 the results were KCNQ2 block inactive and KCNQ2 pot 0.09.
For CCCCn1c(N)c(N(CC)C(=O)c2cc(CC)c(C)s2)c(=O)[nH]c1=O the results were KCNQ2 block inactive.
For Cc1cccc(NC(=O)CSc2nnc(C3CC3)n2CC2CCCO2)c1 (centres undefined) the results were KCNQ2 block inactive.
For O=C(NCc1cccnc1)c1ccc(-c2cc(Cl)ccc2Cl)o1 the results were KCNQ2 block -6.8* and KCNQ2 pot -6.8.
Cc1cccc(NC(=O)c2nc(-c3ccccc3)n(-c3ccccc3)n2)c1C was read as KCNQ2 block -8.2* and KCNQ2 pot -8.2.
For Cc1ccc(OCC(=O)NCc2n[nH]c(=O)c3ccccc23)cc1 the results were KCNQ2 block inactive and KCNQ2 pot 0.5.
For CN(C)C(=O)c1c2c(nc3ccccc13)CCCC2 the results were KCNQ2 block inactive and KCNQ2 pot 1.7.
Screening O=C(c1ccc(S(=O)(=O)N2CCCCCC2)cc1)N1CCN(c2ccccc2F)CC1 returned KCNQ2 block inactive.
`CCN(CC)S(=O)(=O)c1cc(-c2nnc(-c3ccc(Br)cc3)o2)ccc1Br` gave KCNQ2 block -7* and KCNQ2 pot -7.
COc1ccc2c(c1)C(c1ccc(Cl)cc1)NC(=O)C2 (centres undefined) was read as KCNQ2 block inactive and KCNQ2 pot 1.2.
CO/N=C/c1ccc(Sc2ccc(C)cc2)c([N+](=O)[O-])c1 was read as KCNQ2 block inactive and KCNQ2 pot 0.8.
CC(C)(C)c1ccc(OCCNC(=O)c2ncn[nH]2)cc1 was read as KCNQ2 block inactive.
Screening CCOc1ccc(/C=C2\C(=O)c3ccccc3OC2c2ccccc2)cc1 (centres undefined) returned KCNQ2 block -6.2* and KCNQ2 pot -6.2.
Screening CCOC(=O)c1c(C)[nH]c(C)c1S(=O)(=O)NCCc1cccs1 returned KCNQ2 block inactive.
COC(=O)c1ccc(COn2nnc3ccccc32)cc1 was read as KCNQ2 block inactive.
`COc1ccc(C)cc1NC(=O)C(Sc1nnc2ccccn12)c1ccccc1` (centres undefined) gave KCNQ2 block inactive.
`O=C(CNS(=O)(=O)c1ccccc1)OCC(=O)c1ccccc1Cl` gave KCNQ2 block inactive and KCNQ2 pot 0.13.
`COc1ccc(N2CCN(C(=O)c3oc4ccccc4c3NC(=O)Cc3cccc(OC)c3)CC2)cc1` gave KCNQ2 block -5.8* and KCNQ2 pot -5.8.
CC(C)C(=O)NC(=S)N(Cc1ccccc1)Cc1ccccc1 was read as KCNQ2 block inactive.
Screening COc1c(S(=O)(=O)N2CCN(C)CC2)ccc(Cl)c1Cl returned KCNQ2 block inactive and KCNQ2 pot 3.4.
O=C1OCC(c2ccccc2)=C1c1ccccc1 was read as KCNQ2 block inactive and KCNQ2 pot 1.
COc1cc(C2Nc3ccccc3NC3=C2C(=O)CC(C)(C)C3)cc(OC)c1OC(C)=O (centres undefined) was read as KCNQ2 block inactive and KCNQ2 pot 0.33.
`Cc1ccc(S[C@@H](CCN2CC[C@H](NC(=O)OCc3ccccc3)CCC2=O)c2ccccc2)cc1` gave KCNQ2 block -6.9* and KCNQ2 pot -6.9.
For COc1ccccc1NC(=O)Nc1cc(F)ccc1F the results were KCNQ2 block inactive and KCNQ2 pot 0.87.
COc1ccccc1CNCc1cc(Br)ccc1OC was read as KCNQ2 block inactive and KCNQ2 pot 0.87.
`CCCCS(=O)CC(COc1ccc(Cl)cc1)OC(=O)c1ccccc1` (centres undefined) gave KCNQ2 block -5.8* and KCNQ2 pot -5.8.
CCCNC(=O)C12CCC(C)(c3nc4cc(C)c(C)cc4nc31)C2(C)C (centres undefined) was read as KCNQ2 block inactive.
O=C1NC(=Nc2ccc(O)cc2)S/C1=C\C=C\c1ccco1 was read as KCNQ2 block inactive.
`Cc1nc2cc(C(=O)N3CCN(C)CC3)ccc2n1C` gave KCNQ2 block inactive.
`CC(Sc1nc2ccccc2n1C)C(=O)NC(c1ccccc1)c1ccccc1` (centres undefined) gave KCNQ2 block -6.1* and KCNQ2 pot -6.1.
For Cc1ccc(C)c(N2CCN(c3ncccc3[N+](=O)[O-])CC2)c1 the results were KCNQ2 block -6.6* and KCNQ2 pot -6.6.
`Cc1cc(Nc2ccccc2)nc(NCc2ccccc2)n1` gave KCNQ2 block -6.2* and KCNQ2 pot -6.2.
Screening CCCCOC(=O)Cn1c(=O)c2c(nc(Br)n2Cc2ccccc2)n(C)c1=O returned KCNQ2 block -7.5* and KCNQ2 pot -7.5.
Screening Cc1cc(NC(=O)CSc2nnc(-c3c[nH]c4ccccc34)n2C)no1 returned KCNQ2 block inactive.
Screening CCCN(/C=N/c1sc2c(c1C#N)CCCCC2)CCC returned KCNQ2 block -7.9* and KCNQ2 pot -7.9.
Screening O=C(Nc1ccccc1F)C(=Cc1sc(N2CCOCC2)nc1-c1ccccc1)C(=O)Nc1ccccc1F returned KCNQ2 block -6.5* and KCNQ2 pot -6.5.
Nc1ccccc1S(=O)(=O)C(F)F was read as KCNQ2 block inactive and KCNQ2 pot 0.07.
CCc1nc(N2CCCCC2C(=O)O)c2oc3ccccc3c2n1 (centres undefined) was read as KCNQ2 block inactive and KCNQ2 pot 1.4.
COc1ccc(F)c(CN2CCCC(CNS(=O)(=O)c3cccc4cccnc34)C2)c1 (centres undefined) was read as KCNQ2 block inactive and KCNQ2 pot 0.27.
`Cc1ccc(C)c(N2CCN(C(=O)c3ccc(CS(=O)(=O)c4ccccc4C)o3)CC2)c1` gave KCNQ2 block -6.5* and KCNQ2 pot -6.5.
For CCOc1ccccc1NC(=O)c1cccc2c1C(=O)N(C1CCCCC1)C2 the results were KCNQ2 block -6.3* and KCNQ2 pot -6.3.
Screening O=C(Nc1ccccc1)/C(=C/c1cccc(Br)c1)NC(=O)c1ccco1 returned KCNQ2 block inactive and KCNQ2 pot 0.02.
Screening CC(Oc1ccccc1)C(=O)N=C1SC2CS(=O)(=O)CC2N1c1ccccc1 (centres undefined) returned KCNQ2 block inactive.
c1ccc(Nc2scc(-c3ccccc3)[n+]2Cc2ccco2)cc1 was read as KCNQ2 block -6.4* and KCNQ2 pot -6.4.
`COc1ccc(S(=O)(=O)N(C(=O)c2ccncc2)c2ccc3oc4c(c3c2)CCCC4)cc1` gave KCNQ2 block -5.7* and KCNQ2 pot -5.7.
Screening CCN1CCN(C(=O)NS(=O)(=O)c2ccc(C)cc2)CC1 returned KCNQ2 block inactive and KCNQ2 pot 1.1.
Screening O=C(Cn1ncc2c3ccccc3n(Cc3ccccc3)c2c1=O)N1CCN(c2ncccn2)CC1 returned KCNQ2 block inactive and KCNQ2 pot 4.7.
Screening Cc1cc(C(=O)OCC(=O)Nc2ccccc2)c(C)o1 returned KCNQ2 block inactive and KCNQ2 pot 1.4.
Screening COc1cccc(CN2CCCC(C(=O)N3CCCCC3)C2)c1 (centres undefined) returned KCNQ2 block inactive and KCNQ2 pot 0.41.
`Cc1ccc(S(=O)(=O)NCC2COc3ccccc3O2)cc1` (centres undefined) gave KCNQ2 block inactive.

Assay outcomes as filed in PubChem.
